Compound activity: PubChem, National Center for Advancing Translational Sciences (NCATS)
Shiga toxin inh: A qHTS for Small Molecule Inhibitors of Shiga Toxin. 290,000 tested, 9.2% active. inhibition, % at 38.7 µM. Vero cells, Shiga toxin protein synthesis inhibition reporter. AID 2315, 2010; in the data active means inhibition mostly above about 28%, no sharp cut-off; inactive means mostly below about 43%; further: 0% is about no effect
Pf growth 96h: Primary qHTS for delayed death inhibitors of the malarial parasite plastid, 96 hour incubation. P. falciparum luciferase reporter growth, 96 h. Potency, µM (highest dose often 28.7 µM), inactives show at the highest dose activity change, negative = inhibition, most hits filed as inhibitors. 320,000 tested, 6.9% active; further: potency means the concentration at half of the fitted maximal effect; on the % scale 0 is the no-effect control and ±100 the full control effect
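Erythrocytes infected with luciferase-expressing P. falciparum were dispensed at 2% hematocrit and 0.05% parasitemia (final), then incubated with compounds 96 hours at 37 C in 5% CO2. Luminescence after detection reagent addition reported growth.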
Pf growth 48h: Primary qHTS for delayed death inhibitors of the malarial parasite plastid, 48 hour incubation. P. falciparum luciferase growth in erythrocytes, 48 h. Potency, µM (series often up to 28.7 µM), without a hit: at the highest dose activity change, negative = inhibition, actives largely listed as inhibitors. 310,000 tested, 5.9% active; further: potency means the concentration at half of the fitted maximal effect; on the % scale 0 is the no-effect control and ±100 the full control effect
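In quantitative HTS format, infected erythrocytes bearing luciferase-reporter parasites were treated for a single generation at 37 C. Luminescence after adding detection reagent served as the growth measure.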
CHX counter: Cycloheximide Counterscreen for Small Molecule Inhibitors of Shiga Toxin. cell reporter, cycloheximide protein synthesis inhibition counterscreen. max response, %. 300,000 tested, 12% active. AID 2314, 2010; in the data active means max response mostly above about 13%, no sharp cut-off; inactive means mostly below about 14%; further: read at 38.3 µM for the half of the compounds with a filed dose; 0% is about no effect
HCMV inh: qHTS Assay for inhibitors of the human cytomegalovirus (HCMV); AID 1259415, 2018; 410,000 tested, 4.5% active; activity change, negative = inhibition, % at 57.5 µM; HFF cells, HCMV-luciferase reporter, 72 h; hits give low values; in the data active means activity change below about -60%; inconclusive means no clear call, values can overlap the other calls; inactive means above about -39%; further: on the % scale 0 is the no-effect control and ±100 the full control effect
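After 16 h attachment at 37C, HFF cells received test compound and HCMV-luciferase (1 PFU/cell); reporter luminescence read 72 h later, data normalized against buffer-only and known inhibitor Salinomycin.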
HCV inhibitor: qHTS Assay for Inhibitors of Hepatitis C Virus (HCV). Huh7.5.1 HCVcc-Cre infection, luciferase reporter, 44 h. Potency, µM (series often up to 41.8 µM), for the others: at the highest dose activity change, negative = inhibition, most hits filed as inhibitors. 340,000 tested, 3.4% active. AID 651820, 2012; further: potency means the concentration at half of the fitted maximal effect; on the % scale 0 is the no-effect control and ±100 the full control effect
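Infectious HCVcc-Cre (~0.5 moi) was added to cells just after compound, with cells seeded 4 h earlier at 1,000 per well. Luciferase activity after 44 h culture reported infection; substrate was incubated 15 min at room temperature before reading.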
* = called active by the depositor; ? = inconclusive; . = no result shown. Shown are actives, neighbours in structure and some others; about 21% of the full set was active somewhere. Unless noted, the call rests on the fitted dose curve; in most records, active means well fitted inhibition curve with a large enough effect; inconclusive means small, poorly fitted or top-dose-only effect, or another doubt; inactive means no such curve, though single readings can be large or run the other way.

SMILES	Shiga toxin inh	Pf growth 96h	Pf growth 48h	CHX counter	HCMV inh	HCV inhibitor
Cc1ccc2[nH]c(CSc3nnc(NC(=O)COc4ccccc4F)s3)cc(=O)c2c1	.	.	.	.	-14.2	.
CC1CCCCN1CCCOC(=O)c1ccccc1 (stereo not drawn)	.	-4.4%	-13.3%	.	.	.
CC(=O)Nc1ccc(NC(=O)c2nc(S(=O)(=O)Cc3cccc(C)c3)ncc2Cl)cc1	99.1*	?	27.1%	45.7*	-101.3*	?
COc1cccc(C(=O)NCCSCc2ccccc2Cl)c1	24.3	40.9%	?	12.7*	62.2	?
O=C(NCCC1=CCCCC1)C1CCN(S(=O)(=O)c2cccc(C(F)(F)F)c2)CC1	.	?	?	.	32.7	11.2µM*
Cc1cc(C)c(S(=O)(=O)n2cnc(C)c2)c(C)c1	.	.	.	.	-8.4	.
Cc1ccc(-c2nc(CS(=O)CC(=O)NCCCc3ccccc3)c(C)o2)cc1 (stereo not drawn)	2.4	?	1.9%	22.0*	-11.6	-21.3%
CCSc1ncc(Cl)c(C(=O)Nc2ccc(S(=O)(=O)Nc3ncccn3)cc2)n1	-1.9	?	-15.0%	-2.3	10.4	19.0%
Cc1ccc(-n2ncc3c(NCc4ccc5c(c4)OCO5)ncnc32)c(C)c1	-6.6	-0.2%	?	-2.9	-19.5	?
O=C(N/N=C1\C2CN3CCN(C2)CC1(c1ccccc1)C3)c1ccc(F)cc1	0.0	0.8%	-7.2%	23.4*	2.0	-7.6%
O=S(=O)(Nc1ccc(-c2ccc(N3CCCC3)nn2)cc1)c1ccc(Cl)cc1	.	.	.	.	13.7	.
Cc1ccc(C(=O)NCCCNC(=O)c2ccco2)cc1	-10.8	-3.9%	19.1%	-2.5	-3.9	21.8%
COc1ccc(N2CC(C(=O)Nc3nnc(SCC(=O)N4CCOCC4)s3)CC2=O)cc1 (stereo not drawn)	-1.1	6.57µM*	-19.7%	-0.6	21.0	-1.9%
Cc1cccc(Nc2ncnc3onc(-c4cccc(Cl)c4)c23)c1C	12.0	9.28µM*	?	8.2*	-16.6	6.1%
Cc1cccc(NC(=S)NNC(=O)Cc2ccccc2)c1	-10.0	-3.1%	2.9%	-6.5	-5.4	19.0%
CC1CCN(C(=O)COC(=O)CCC(=O)c2ccc(Cl)cc2)CC1	.	.	.	.	29.1	2.1%
CCn1c(O)c(N=NC(=O)CNC(=O)Cc2ccccc2)c2ccccc21	-3.2	28.1%	14.7%	-5.6	-1.1	-15.1%
COCCNCCCOc1ccc(Br)cc1Cl	-0.9	?	-15.5%	-2.6	-12.5	10µM*
O=[N+]([O-])c1cccnc1NCCc1c[nH]c2ccccc12	67.6*	102.4%	141.3%	30.8*	-15.4	?
CCN(Cc1ccc(OC)c(F)c1)C(=O)c1cc2ccccc2o1	8.9	-16.9%	-9.9%	17.7*	1.0	-15.5%
CCCCNc1ncnc2c1cnn2Cc1ccc(Cl)cc1	-10.1	?	-27.2%	2.0	-20.8	?
CCOC(=O)/C(C#N)=N/Nc1ccccc1C(=O)O	0.9	10.4µM*	?	-3.0	0.0	10.4%
CC(NC(=O)c1cc(COc2ccccc2)on1)c1nccs1 (stereo not drawn)	75.0*	?	60.3%	28.0*	0.0	0.0%
COc1ccc2cc(CN(C(=O)Nc3ccccc3OC)C3CCCC3)c(=O)[nH]c2c1	-8.2	17.2%	2.33µM*	-4.8	0.3	?
CC1CCC(NC(=O)CSc2nncn2C)CC1 (stereo not drawn)	.	.	.	.	1.7	13.6%
C#CCN1CC(COc2ccccc2)Oc2cccc(Oc3ccc(SC)c(C)c3)c2S1(=O)=O (stereo not drawn)	.	.	.	.	-2.8	.
CCCCOC(=O)c1ccc(NC(=O)Cc2coc3c(C)c(C)ccc23)cc1	.	.	.	.	-22.0	.
NC(=O)c1c(NC(=O)c2ccccc2)sc2c1CCC2	78.3*	-10.0%	118.9%	64.1*	95.4	-10.5%
